HT1080NT lethal – kills 2HG-producing HT-1080-NT fibrosarcoma cells; AID 686970; HT-1080-NT fibrosarcoma viability, CellTiter-Glo ATP luminescence, 48 h; Potency, µM (top dose mostly 46.1 µM), most hits filed as cytotoxic; actives 1.6% (n = 360,000);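 further: NT is the 2HG producing partner of a matched IDH1 knockdown line; nearly all actives have a fitted effect of over 55% in size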
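Luminescent CellTiter-Glo readout after 48 hours of compound exposure at 37 degrees C defined viability of HT-1080-NT cells. Activity was normalized to DMSO wells and cell-free media wells; concentration-response curves were fitted and assigned curve classes.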
ALOX12 inh – ALOX12 (human) lipoxygenase inhibition; P18054; purified 12hLO, xylenol orange hydroperoxide absorbance; Potency, µM (top dose mostly 108 µM), most hits filed as inhibitors; actives 1.1% (n = 580,000)
Target sequence (P18054 whole entry, looked up): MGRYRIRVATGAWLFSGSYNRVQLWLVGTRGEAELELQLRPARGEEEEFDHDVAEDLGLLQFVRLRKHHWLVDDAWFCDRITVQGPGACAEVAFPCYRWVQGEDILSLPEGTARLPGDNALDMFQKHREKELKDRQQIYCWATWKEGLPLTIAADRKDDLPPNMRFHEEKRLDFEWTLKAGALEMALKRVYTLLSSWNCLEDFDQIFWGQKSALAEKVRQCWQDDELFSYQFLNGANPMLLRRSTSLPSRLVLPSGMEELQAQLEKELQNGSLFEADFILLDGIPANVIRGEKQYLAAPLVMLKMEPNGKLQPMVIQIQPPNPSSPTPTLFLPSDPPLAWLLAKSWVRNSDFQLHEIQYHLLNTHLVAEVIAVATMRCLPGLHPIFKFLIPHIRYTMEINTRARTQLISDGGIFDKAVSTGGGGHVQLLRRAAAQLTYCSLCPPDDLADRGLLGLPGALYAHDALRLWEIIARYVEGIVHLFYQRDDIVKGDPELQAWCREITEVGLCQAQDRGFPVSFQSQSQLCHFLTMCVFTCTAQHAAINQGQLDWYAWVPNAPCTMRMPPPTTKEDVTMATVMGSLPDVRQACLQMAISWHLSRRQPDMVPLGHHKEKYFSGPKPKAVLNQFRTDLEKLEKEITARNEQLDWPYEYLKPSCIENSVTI
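Hydroperoxide product was detected by ferrous iron/xylenol orange as the 573 to 405 nm absorbance ratio. Arachidonic acid at 40 uM (final) was turned over for 30 min at room temperature by 150 nM human 12hLO, pH 7.0 Hepes buffer, after 15 min compound preincubation.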
HT1080 IDH1KD tx – kills HT-1080 cells with IDH1 knockdown. HT-1080 IDH1 knockdown viability, ATP luminescence, 48 h. Potency, µM (doses to about 46.1 µM), usual class: cytotoxic. actives 2% (n = 360,000). AID 686971
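Knockdown cells (IDH1KD HT-1080) received compounds 2 h after plating at 750 cells/well and were kept 48 h at 37 °C in 5% FBS RPMI. A CellTiter-Glo luminescence read gave % activity for curve fitting.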
TDP1 cell CPT – growth inhibition of DT40 Tdp1-/-;hTDP1 cells with camptothecin (screen for TDP1 inhibitors); Potency, µM (series often up to 46.2 µM), most hits filed as inhibitors; actives 12% (n = 420,000); chicken DT40 Tdp1-/-;hTDP1 cells + 20 nM CPT, ATP luminescence, 48 h; AID 686979; further: nearly all actives have a fitted effect of over 55% in size
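Chicken DT40 Tdp1-/- cells stably complemented with human TDP1 were seeded at 400 cells/well in medium containing 20 nM camptothecin, exposed to pin-transferred compounds, and grown at 37 °C for at least 48 hr. Viability was read as ATP luminescence.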
TDP1 cell noCPT – qHTS for Inhibitors of human tyrosyl-DNA phosphodiesterase 1 (TDP1): qHTS in cells in absence of CPT. DT40 Tdp1-/- hTDP1 cells, no CPT, ATP luminescence, 48 h. Potency, µM (series often up to 46.2 µM), actives largely listed as inhibitors. actives 15% (n = 420,000); further: nearly all actives have a fitted effect of over 55% in size
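Stably hTDP1-transfected Tdp1-null chicken DT40 cells were treated with library compounds minus camptothecin and grown for at least 48 hr at 37 °C, after which cellular ATP was quantified by luminescence.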
IL-1B inflam inh – blocks inflammasome-driven IL-1 beta release | AID 743279 | THP-1 LPS/ATP IL-1B secretion, AlphaLISA, 16 h; hits give low values | activity change, % at 57.5 µM | actives 4.7% (n = 360,000); in the data active means activity change below about -50%; inconclusive means mostly about -30% to -49%
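Secreted IL-1B measured by AlphaLISA bead assay after 16 h compound exposure of THP-1 cells; compounds (final up to 57.5 uM) added 1 h before LPS (250 ng/mL) and ATP (1.25 mM) stimulation; lower signal means less secretion.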
Each line names hits and unclear results; the compound was inactive in the other large screens. The entries come from a sample that favours hits as a whole. Unless noted, the call rests on the fitted dose curve; in most records, active means well fitted curve in the direction sought with a large enough effect; inconclusive means small, poorly fitted or top-dose-only effect, or another doubt; inactive means no such curve, though single readings can be large; an effect the other way counts as inactive or inconclusive.

CC(Oc1ccc(Br)cc1Cl)C(=O)Nc1ccncc1 (stereo not given)	HT1080NT lethal inconclusive, HT1080 IDH1KD tx 16.4µM, TDP1 cell CPT 8.2µM, TDP1 cell noCPT 5.17µM, IL-1B inflam inh inconclusive
O=C(Nc1ccc(Cc2ccncc2)cc1)c1cccs1	TDP1 cell CPT inconclusive, IL-1B inflam inh -75.3
O=C(COc1ccc(Cl)cc1Cl)NNC(=S)Nc1ccc(F)cc1	ALOX12 inh inconclusive
Cn1c(=O)c2c(ncn2CC(=O)OCC(=O)Nc2ccccc2C(F)(F)F)n(C)c1=O	none (no result: HT1080NT lethal, HT1080 IDH1KD tx, TDP1 cell CPT, TDP1 cell noCPT, IL-1B inflam inh)
Brc1ccc(OCc2nnnn2-c2ccccc2)cc1	TDP1 cell noCPT inconclusive, IL-1B inflam inh -69
CCc1cccc(N2C(=O)CS(=O)(=O)C23C(=O)N(Cc2ccc(F)cc2)c2ccc(C)cc23)c1 (stereo not given)	TDP1 cell CPT inconclusive, TDP1 cell noCPT 23µM (no result: HT1080NT lethal, HT1080 IDH1KD tx, IL-1B inflam inh)
O=C(/C=C/c1cccs1)Nc1ccc(N2CCOCC2)c(S(=O)(=O)Nc2cc(Cl)ccc2Cl)c1	TDP1 cell CPT inconclusive, TDP1 cell noCPT 23µM
Cn1cccc1CN1CCC2(CC1)CN[S+](=O)([O-])c1cccnc1O2	none (no result: HT1080NT lethal, HT1080 IDH1KD tx, TDP1 cell CPT, TDP1 cell noCPT, IL-1B inflam inh)
Cc1cc[n+]2c3c(cccc13)CCC2	TDP1 cell CPT 21µM, TDP1 cell noCPT 18µM
O=C(Nc1ccc(O)cc1)c1ccc(NC(=O)c2cccs2)cc1	HT1080NT lethal 9.2µM, HT1080 IDH1KD tx 23.1µM, TDP1 cell CPT inconclusive, TDP1 cell noCPT inconclusive
CN(Cc1ccc(Cl)cc1)C(C(=O)NC1CC1)c1ccc(F)cc1 (stereo not given)	none (no result: HT1080NT lethal, HT1080 IDH1KD tx, TDP1 cell CPT, TDP1 cell noCPT, IL-1B inflam inh)
Cn1nc(C(=O)OCC(=O)Nc2ccc(OC(F)F)cc2)c2ccccc2c1=O	none (no result: HT1080NT lethal, HT1080 IDH1KD tx, TDP1 cell CPT, TDP1 cell noCPT, IL-1B inflam inh)
CC1(C)CC(=O)C2=C(C1)Nc1nc(N)[nH]c(=O)c1C2c1ccc(Cl)cc1 (stereo not given)	none (no result: HT1080NT lethal, HT1080 IDH1KD tx, TDP1 cell CPT, TDP1 cell noCPT, IL-1B inflam inh)
Cc1cccc(C)c1-n1c(C)cc(/C=N/NC(N)=S)c1C	HT1080NT lethal inconclusive, HT1080 IDH1KD tx inconclusive, TDP1 cell CPT 7.31µM, TDP1 cell noCPT 8.2µM
CCOCC(=O)Nc1nnc(COc2ccc(Cl)cc2)s1	ALOX12 inh inconclusive, TDP1 cell CPT 16.4µM, TDP1 cell noCPT 23.1µM
CCN(CCO)c1ccc(Nc2cc(-c3ccc(-c4ccccc4)cc3)ncn2)cc1	HT1080NT lethal inconclusive, ALOX12 inh 11.2µM, HT1080 IDH1KD tx inconclusive, TDP1 cell CPT 18.4µM, TDP1 cell noCPT 14.6µM
CCCN1C(=O)C(Cc2nc3ccccc3c(=O)n2-c2ccc(OC)cc2)c2cc(C)ccc21 (stereo not given)	ALOX12 inh inconclusive, TDP1 cell CPT 9.2µM, TDP1 cell noCPT 4.11µM (no result: HT1080NT lethal, HT1080 IDH1KD tx, IL-1B inflam inh)
CC(=O)c1nn(-c2ccccc2)cc1C(=O)c1ccc(C)cc1	TDP1 cell CPT inconclusive, TDP1 cell noCPT 23µM
COC(=O)C1Cc2c([nH]c3ccccc23)C2(CCN(Cc3ccccc3)CC2)N1 (stereo not given)	HT1080NT lethal 18µM, ALOX12 inh inconclusive, HT1080 IDH1KD tx 18µM, TDP1 cell CPT inconclusive, TDP1 cell noCPT 21µM, IL-1B inflam inh -86
N#CCCN(C(=O)CN1C(=O)NC(Cc2c[nH]c3ccccc23)C1=O)c1ccccc1F (stereo not given)	none (no result: HT1080NT lethal, HT1080 IDH1KD tx, TDP1 cell CPT, TDP1 cell noCPT, IL-1B inflam inh)
CCOC(=O)C1CCN(c2ncnc3c2nnn3Cc2ccccc2Cl)CC1	none
CN(CC(=O)NC(=O)NC1CCCC1)Cc1ccco1	none (no result: HT1080NT lethal, HT1080 IDH1KD tx, TDP1 cell CPT, TDP1 cell noCPT, IL-1B inflam inh)
Cn1ncc(Cl)c1C(=O)NCc1ccc2c(c1)OCO2	TDP1 cell CPT inconclusive, TDP1 cell noCPT inconclusive
O=C(NC(=S)Nc1ccc(N2CCOCC2)cc1)c1ccc2c(c1)OCCO2	ALOX12 inh inconclusive, TDP1 cell CPT inconclusive, TDP1 cell noCPT 23µM
O=C(c1ccc(C(F)(F)F)cc1)N1CCC(Oc2ncccc2C(=O)N2CCCCC2)C1 (stereo not given)	none (no result: HT1080NT lethal, HT1080 IDH1KD tx, TDP1 cell CPT, TDP1 cell noCPT, IL-1B inflam inh)
CCn1c(=O)cc(SCC(=O)NCc2cccnc2)c2ccccc21	none
COc1ccc(CNC(=O)C2CCN(S(=O)(=O)c3ccccc3)CC2)cc1	none
CCCn1cc(-c2ccncc2)cc1C(=O)Nc1ccccc1C	none (no result: HT1080NT lethal, HT1080 IDH1KD tx, TDP1 cell CPT, TDP1 cell noCPT, IL-1B inflam inh)
O=C(Nc1cccc(NC(=O)c2cccs2)c1)c1ccc2c(c1)OCO2	TDP1 cell CPT inconclusive, TDP1 cell noCPT 11.6µM, IL-1B inflam inh -77.4
CCN1CCN(C(=O)c2ccc(CSc3ccc(C)cc3)cc2)CC1	HT1080NT lethal inconclusive, ALOX12 inh inconclusive, TDP1 cell CPT inconclusive, TDP1 cell noCPT 13µM, IL-1B inflam inh -54
COc1cccc(-n2cc(-c3ccc(F)cc3)[nH]c2=S)c1	ALOX12 inh 22µM, TDP1 cell CPT inconclusive
O=C(NCc1ccc(N2CCCC2=O)cc1)c1ccc(F)cc1	none
O=C(CCS(=O)Cc1ccccc1)Nc1ccccc1 (stereo not given)	none (no result: HT1080NT lethal, HT1080 IDH1KD tx, TDP1 cell CPT, TDP1 cell noCPT, IL-1B inflam inh)
CCOc1ccc2ncc(S(=O)(=O)c3ccc(C)cc3)c(N3CCC4(CC3)OCCO4)c2c1	TDP1 cell CPT inconclusive, TDP1 cell noCPT 23µM
C=CCOC(=O)C(C#N)c1nc2ccccc2nc1N1CCN(c2ccccc2)CC1 (stereo not given)	none (no result: HT1080NT lethal, HT1080 IDH1KD tx, TDP1 cell CPT, TDP1 cell noCPT, IL-1B inflam inh)
O=C(COc1ccc(Cl)cc1Cl)Nc1ccccn1	HT1080 IDH1KD tx 10µM
COc1ccccc1NC(=O)C(=O)NCC(c1ccco1)N1CCc2ccccc21 (stereo not given)	ALOX12 inh inconclusive, TDP1 cell CPT inconclusive, TDP1 cell noCPT inconclusive
O=C(NCC(c1ccco1)N1CCc2ccccc21)c1ccccc1 (stereo not given)	ALOX12 inh inconclusive, TDP1 cell CPT inconclusive, TDP1 cell noCPT inconclusive

Screening data as filed in PubChem.
